In PubChem BioAssay (NCI):
The panel holds about 79,000 compounds, 15% with a hit somewhere; the sample as a whole holds those more often. Activity calls are given as the source filed them. No stated cut-off is given here; in the data, active means growth inhibition above about 70%; inactive means the rest.

Assays:
[1] = NCI Yeast Anticancer Drug Screen. Data for the rad52 strain (AID 147);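 further: 0% = growth of vehicle-treated control cultures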; conditions: S. cerevisiae rad52 mutant growth inhibition, hits give high values
Outline: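 Growth of repair-deficient yeast cells was compared between compound-treated and vehicle-treated cultures to give percent inhibition.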

[2] = NCI Yeast Anticancer Drug Screen. Data for the wt1 strain (AID 149);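 further: 0% = growth of vehicle-treated wt1 cultures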; conditions: S. cerevisiae wt1 strain (SPY 50644) growth inhibition, hits give high values
Outline: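 Measured: growth of wt1 yeast under compound versus vehicle treatment, reported as inhibition.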

[3] = NCI Yeast Anticancer Drug Screen. Data for the rad50EPP+ strain (AID 151);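 further: 0% = growth of vehicle-treated control cultures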; conditions: S. cerevisiae rad50 mutant strain, hits give high values
Outline: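 Measured: growth inhibition of rad50EPP+ yeast. Reference: vehicle-treated controls. Screen uses strains with defined genetic alterations in DNA damage repair or cell cycle control.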

[4] = NCI Yeast Anticancer Drug Screen. Data for the mgt1 strain (AID 153); conditions: S. cerevisiae mgt1 mutant growth inhibition, hits give high values
Outline: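 Compounds were applied to mgt1 mutant yeast, and growth was then compared against vehicle-treated control cultures to give percent inhibition.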

[5] = NCI Yeast Anticancer Drug Screen. Data for the rad50 strain (AID 155);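 further: 0% = growth of vehicle-only cultures of the same strain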; conditions: S. cerevisiae rad50 strain growth inhibition, hits give high values
Outline: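 Growth of the mutant yeast was measured after compound exposure and referenced to vehicle-treated cultures.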

[6] = NCI Yeast Anticancer Drug Screen. Data for the mec2-1 strain (AID 157); conditions: S. cerevisiae mec2-1 strain, hits give high values
Outline: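 Compounds were applied to mec2-1 yeast cells. Their growth was then compared with that of vehicle-treated cultures to give growth inhibition.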

[7] = NCI Yeast Anticancer Drug Screen. Data for the rad14 strain (AID 159);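 further: 0% = growth of vehicle-treated control cultures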; conditions: S. cerevisiae rad14 strain growth inhibition, hits give high values
Outline: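 Here, inhibition of yeast growth was measured after compound exposure, using a strain with a genetic defect in DNA damage repair and vehicle-treated cultures as the reference.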

[8] = NCI Yeast Anticancer Drug Screen. Data for the sgs1 mgt1 strain (AID 161);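 further: 0% = growth of cultures given vehicle only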; conditions: S. cerevisiae sgs1 mgt1 strain, hits give high values
Outline: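 Yeast cells carrying a defined DNA-repair defect were exposed to test compounds. Growth inhibition was measured relative to vehicle-treated controls.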

[9] = NCI Yeast Anticancer Drug Screen. Data for the CLN2oe strain (AID 163);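 further: 0% = growth of vehicle-only control cultures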; conditions: S. cerevisiae CLN2oe strain, hits give high values
Outline: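 Cells of an engineered yeast line with disturbed cell-cycle regulation are treated with compound. Inhibition of growth is then calculated relative to the vehicle-treated reference.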

[10] = NCI Yeast Anticancer Drug Screen. Data for the cln2 rad14 strain (AID 165);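 further: 0% = growth equal to vehicle treated cultures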; conditions: S. cerevisiae cln2 rad14 strain, hits give high values
Outline: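 Strain: cln2 rad14 yeast, altered in cell cycle control and DNA damage repair. Read-out: growth inhibition vs vehicle.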

[11] = NCI Yeast Anticancer Drug Screen. Data for the bub3 strain (AID 167); conditions: S. cerevisiae bub3 mutant strain, hits give high values
Outline: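 Whole-cell yeast assay. The mutant strain was incubated with compounds, and growth inhibition was determined by comparison with vehicle-treated cells.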

[12] = NCI Yeast Anticancer Drug Screen. Data for the wt2 strain (AID 169);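 further: 0% = growth of vehicle-treated yeast cultures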; conditions: S. cerevisiae wt2 strain growth inhibition, hits give high values
Outline: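 Growth of compound-treated yeast is measured and expressed as inhibition relative to vehicle-only controls.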

[13] = NCI Yeast Anticancer Drug Screen. Data for the mlh1 strain (AID 171);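 further: 0% = growth of vehicle-treated control cultures of the same strain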; conditions: S. cerevisiae mlh1 strain growth inhibition, hits give high values
Outline: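 Test agents were incubated with yeast bearing a defined DNA damage repair or cell cycle control alteration; values are growth inhibition normalised to vehicle-treated cultures.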

[14] = NCI Yeast Anticancer Drug Screen. Data for the sgs1 strain (AID 173);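 further: 0% = growth of vehicle-only control cultures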; conditions: S. cerevisiae sgs1 mutant, hits give high values
Outline: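 Strain with an altered DNA repair or cell cycle pathway exposed to compound. Growth then measured. Value = inhibition versus vehicle control.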

[15] = NCI Yeast Anticancer Drug Screen. Data for the mlh1 rad18 strain (AID 175); conditions: S. cerevisiae mlh1 rad18 strain growth inhibition, hits give high values
Outline: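 A repair-deficient yeast strain is exposed to test compound, and growth is scored relative to vehicle-treated controls.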

[16] = NCI Yeast Anticancer Drug Screen. Data for the rad18 strain (AID 177); conditions: S. cerevisiae rad18 mutant growth inhibition, hits give high values
Outline: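 DNA-repair-defective yeast; compound treatment; growth inhibition scored against vehicle.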

[17] = at 5.0 µM (retest, dose inferred, filed as 0.5)
[18] = at 50.0 µM (retest, dose inferred, filed as 5.0)

Measured: growth inhibition

Fc1ccc(NC(=S)SCc2ccc3c(c2)OCO3)cc1F
inactive: [1]; at 1.2 µM 15% | [1]; at 3.7 µM 9% | [2]; at 1.2 µM 6% | [2]; at 3.7 µM 6% | [2]; at 11.0 µM 66% | [3]; at 1.2 µM 0% | [3]; at 3.7 µM 27% | [4]; at 1.2 µM -3% | [4]; at 3.7 µM 12% | [4]; at 11.0 µM 61% | [5]; at 1.2 µM -9% | [5]; at 3.7 µM 22% | [5]; [17] 23% | [5]; at 11.0 µM 57% | [6]; at 1.2 µM -10% | [6]; at 3.7 µM 2% | [6]; [17] -7% | [6]; at 11.0 µM 49% | [7]; at 1.2 µM -9% | [7]; at 3.7 µM 20% | [7]; at 11.0 µM 65% | [8]; [17] 31% | [9]; at 1.2 µM 8% | [9]; at 3.7 µM 28% | [9]; at 11.0 µM 40% | [10]; [17] 21% | [11]; at 1.2 µM -19% | [11]; at 3.7 µM -11% | [11]; [17] 35% | [11]; at 11.0 µM 42% | [12]; at 1.2 µM -2% | [12]; at 3.7 µM 19% | [12]; at 11.0 µM 58% | [13]; at 1.2 µM -29% | [13]; at 3.7 µM -28% | [13]; at 11.0 µM 53% | [14]; at 1.2 µM -17% | [14]; at 3.7 µM -13% | [14]; at 11.0 µM 59% | [15]; [17] 6% | [16]; at 1.2 µM 20% | [16]; at 3.7 µM 34%
active: [1]; at 11.0 µM 71% | [1]; at 33.0 µM 98% | [1]; at 100.0 µM 97% | [2]; at 33.0 µM 98% | [2]; at 100.0 µM 97% | [3]; at 11.0 µM 96% | [3]; at 33.0 µM 99% | [3]; at 100.0 µM 99% | [4]; at 33.0 µM 99% | [4]; at 100.0 µM 96% | [5]; at 33.0 µM 99% | [5]; [18] 97% | [5]; at 50.0 µM 92.2% | [5]; at 100.0 µM 98% | [6]; at 33.0 µM 99% | [6]; [18] 99% | [6]; at 50.0 µM 91.7% | [6]; at 100.0 µM 98% | [7]; at 33.0 µM 99% | [7]; at 100.0 µM 94% | [8]; [18] 99% | [8]; at 50.0 µM 92.5% | [9]; at 33.0 µM 99% | [9]; at 100.0 µM 98% | [10]; [18] 99% | [10]; at 50.0 µM 91.8% | [11]; at 33.0 µM 98% | [11]; [18] 99% | [11]; at 50.0 µM 91.8% | [11]; at 100.0 µM 98% | [12]; at 33.0 µM 99% | [12]; at 100.0 µM 94% | [13]; at 33.0 µM 99% | [13]; at 100.0 µM 96% | [14]; at 33.0 µM 99% | [14]; at 100.0 µM 96% | [15]; [18] 98% | [15]; at 50.0 µM 90.5% | [16]; at 11.0 µM 73% | [16]; at 33.0 µM 100% | [16]; at 100.0 µM 98%

CC(=O)OCc1ccc(O)c(C=O)c1
inactive: [1]; at 1.2 µM 1% | [1]; at 3.7 µM 1% | [1]; at 11.0 µM -10% | [1]; at 33.0 µM 18% | [1]; at 100.0 µM 57% | [2]; at 1.2 µM -26% | [2]; at 3.7 µM -4% | [2]; at 11.0 µM -23% | [2]; at 33.0 µM 8% | [2]; at 100.0 µM 18% | [3]; at 1.2 µM -6% | [3]; at 3.7 µM -2% | [3]; at 11.0 µM -10% | [3]; at 33.0 µM 14% | [3]; at 100.0 µM 60% | [4]; at 1.2 µM -24% | [4]; at 3.7 µM -17% | [4]; at 11.0 µM -18% | [4]; at 33.0 µM 6% | [4]; at 100.0 µM 25% | [5]; at 1.2 µM -5% | [5]; at 3.7 µM -20% | [5]; [17] 16% | [5]; at 11.0 µM 10% | [5]; at 33.0 µM 6% | [5]; [18] 66% | [5]; at 100.0 µM 59% | [6]; at 1.2 µM -13% | [6]; at 3.7 µM -13% | [6]; [17] 0% | [6]; at 11.0 µM -29% | [6]; at 33.0 µM -11% | [6]; [18] 41% | [6]; at 50.0 µM 56.9% | [6]; at 100.0 µM 35% | [7]; at 1.2 µM -5% | [7]; at 3.7 µM -2% | [7]; at 11.0 µM 2% | [7]; at 33.0 µM 14% | [8]; [17] 36% | [8]; at 50.0 µM 62.5% | [9]; at 1.2 µM -5% | [9]; at 3.7 µM 1% | [9]; at 11.0 µM 11% | [9]; at 33.0 µM -12% | [9]; at 100.0 µM -2% | [10]; [17] 15% | [10]; [18] 30% | [10]; at 50.0 µM 49.7% | [11]; at 1.2 µM -7% | [11]; at 3.7 µM -7% | [11]; [17] 25% | [11]; at 11.0 µM -7% | [11]; at 33.0 µM -8% | [11]; at 50.0 µM 2.85% | [11]; at 100.0 µM -11%
active: [5]; at 50.0 µM 77.5% | [7]; at 100.0 µM 81% | [8]; [18] 89% | [11]; [18] 82%
